Assay outcomes: PubChem BioAssay, The Scripps Research Institute Molecular Screening Center
A selection: hits, their analogues and other compounds. The true share with any hit is near 3.4%.
MITF primary = human MITF inhibition, primary screen. AlphaScreen MITF homodimerization, bead proximity signal. 0.91% of 650,000 active. O75030. inhibition, % at 2.6 µM. AID 1259374; in the data active = inhibition above about 50%;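 also: 0% = vehicle wells with protein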
GPR151 activ = activates the human receptor GPR151; Q8TDV0; PathHunter beta-arrestin GPR151 cells, luminescence; activation, % at 11.2 µM; 1% of 650,000 active; AID 1508602; in the data active = activation above about 4.9%;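 also: 0% = median of compound wells and 100% = cells with positive control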
FBW7 act = activators of human E3 ligase FBW7; AlphaScreen FBW7–phospho-cyclin E peptide binding, activator screen; normalized activity (activation), % at 26.1 µM; Q969H0; 0.13% of 650,000 active; in the data active = normalized activity above about 1.9%;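 also: purified mutant Fbw7 with reduced substrate affinity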
Target sequence (Q969H0 whole entry, looked up): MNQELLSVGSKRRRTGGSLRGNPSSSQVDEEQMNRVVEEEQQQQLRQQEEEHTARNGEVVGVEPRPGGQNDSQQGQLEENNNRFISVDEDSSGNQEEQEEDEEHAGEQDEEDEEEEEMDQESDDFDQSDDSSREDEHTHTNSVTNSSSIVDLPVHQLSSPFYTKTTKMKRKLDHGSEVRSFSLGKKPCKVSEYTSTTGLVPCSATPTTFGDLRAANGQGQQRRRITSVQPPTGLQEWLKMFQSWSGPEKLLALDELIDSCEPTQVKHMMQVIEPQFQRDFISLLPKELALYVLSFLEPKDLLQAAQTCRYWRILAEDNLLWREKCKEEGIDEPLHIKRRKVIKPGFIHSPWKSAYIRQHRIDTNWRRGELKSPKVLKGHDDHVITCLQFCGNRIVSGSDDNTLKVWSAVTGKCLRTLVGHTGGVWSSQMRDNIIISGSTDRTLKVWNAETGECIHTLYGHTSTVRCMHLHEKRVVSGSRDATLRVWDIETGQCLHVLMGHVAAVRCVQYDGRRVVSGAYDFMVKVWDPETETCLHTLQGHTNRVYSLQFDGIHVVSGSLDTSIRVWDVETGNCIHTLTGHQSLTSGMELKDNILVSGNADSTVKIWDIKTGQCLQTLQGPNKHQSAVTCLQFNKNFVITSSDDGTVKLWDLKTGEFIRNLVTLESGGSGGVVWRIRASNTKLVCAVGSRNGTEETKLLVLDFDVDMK
TEAD-YAP block = TEAD-YAP interaction inhibition; HEK-TIYL cells, TEAD-Gal4/YAP UAS-luciferase luminescence; inhibition, % at 9.12 µM; 1.4% of 640,000 active; AID 1259422; in the data active = inhibition above about 32%;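 also: 0% = median of test compound wells and 100% = reference inhibitor wells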
Active calls of the source: *.

SMILES | MITF primary | GPR151 activ | FBW7 act | TEAD-YAP block
COc1ccc(C(=O)C(C)Sc2nc(C)cc(=O)[nH]2)cc1 (centres undefined) | -11 | -2 | 1 | -3
COc1ccc(/C=C/C(=O)Nc2ccc(OC(C)C)cc2)cc1 | -1 | 2 | 0 | -23
COc1ccc(Br)cc1/C=C1/SC(=Nc2ccccc2)N(C2CCCC2)C1=O | 3 | 0 | 0 | -8
CC(=O)Nc1ccc(Nc2nc(-c3ccc(C(=O)N4CCN(C)CC4)cc3)nc3c2ncn3C2CCCCC2)cc1 | 0 | -1 | 0 | -14
CCOC(=O)c1c(-c2ccccc2)csc1NC(=O)c1ccccc1OCC | -3 | 0 | 0 | 4
CCOc1cc(C=C2C(=O)NC(=S)NC2=O)ccc1OCC(=O)O | 70* | 0 | 0 | 2
OC1CCN(c2ccc(Nc3nccc(-c4cc(F)cc(N5CCOCC5)c4)n3)cc2)CC1 | 10 | 1 | 0 | 48*
CCOC(=O)C1=C(C)N=c2s/c(=C\c3ccc(-c4cccc(Cl)c4)o3)c(=O)n2C1c1ccc2c(c1)OCO2 (centres undefined) | 13 | -1 | 0 | -7
COc1cc(OC)c(/C=C2/C(=O)Nc3ccccc32)c(OC)c1 | 0 | 2 | 0 | 53*
